Data from paper PMC13494018.

B1: design_609_7ee6ce64-4629-41e8-bcb4-ba0da017284d_401_dldesign_0_cycle1_af2pred (protein)
chain: AIEELIKKGKERGEKAAKRVKEGTMTPEAAKDIFKNIIKELAKAGGEEEGKKIALEGADLLAEADPEFGKKFKKEVEKE
B2: design_609_7ee6ce64-4629-41e8-bcb4-ba0da017284d_829_dldesign_0_cycle1_af2pred (protein)
chain: LEEELKKAIEEAKKAVKELKEAAKKRPLTPEEIAKLVTKVSNELGKVRFLSAEALVNKKYEKVGEEGRKAAKEIREEAKEAIKLSKEK
B3: design_609_7ee6ce64-4629-41e8-bcb4-ba0da017284d_741_dldesign_0_cycle1_af2pred (protein)
chain: EKELAEEVIKKIKEKAEKAIKEGVSREEAEKVIKEIEELATKASWEAPEYAKELNRAAKEEKKKIKKAVEEREA
B4: design_609_7ee6ce64-4629-41e8-bcb4-ba0da017284d_187_dldesign_0_cycle1_af2pred (protein)
chain: AEAEKAKAEEAAKVAEEKIKKVEKLDPKKAEELRKKLKEAMAKPDAYKAVAKVSHDAYEALAEAEWEKRK
B5: design_609_7ee6ce64-4629-41e8-bcb4-ba0da017284d_123_dldesign_0_cycle1_af2pred (protein)
chain: GAKAVAAAAHDGYQAIAEASKDAEELKKAEEAGLKAVEETGKATGDTATAKAAKERLKRYADRELKKSKKKEEEKKKKLLE
B6: design_609_7ee6ce64-4629-41e8-bcb4-ba0da017284d_287_dldesign_0_cycle1_af2pred (protein)
chain: MLKEEAKKVAEKGKKEGKYEEAIKELSEIAAKAYELAAEKLLDKETKEEGEKYREAARLARELGKELEKAA
B7: design_609_7ee6ce64-4629-41e8-bcb4-ba0da017284d_367_dldesign_0_cycle1_af2pred (protein)
chain: KRKEEQLEKLKKLAEELEKKAKEYEKDKNFKEVAKAYKEAAKKLKEAAKTGDSKVAHEARQKAAEAEWLEKKAK
B8: design_609_7ee6ce64-4629-41e8-bcb4-ba0da017284d_730_dldesign_0_cycle1_af2pred (protein)
chain: SEQAKEELEKQEKVKEVAKKVRKALKELEEAGDEEAKKEAEKLRKEASEARLLAADDPEKGLEEMKKVLEKAEKKLKEVKAKL
B9: design_609_7ee6ce64-4629-41e8-bcb4-ba0da017284d_665_dldesign_0_cycle1_af2pred (protein)
chain: MDEEKLKMAEEEMKEGEKYAKAAKAALKKGDAKKAATLASEALASYNAAAHLYELAGDKEKAKKALEEGKKVVEEVGAAVKA
B10: design_609_7ee6ce64-4629-41e8-bcb4-ba0da017284d_739_dldesign_0_cycle1_af2pred (protein)
chain: SEASKAAAEAYEKLAETEYLAKKAKESNAEEAEKYAKEAKEAAKEAIEAAKKAAELAPEGAPLMKKVEEKAKKAAEEAEKYAKKKK
B11: design_609_7ee6ce64-4629-41e8-bcb4-ba0da017284d_143_dldesign_0_cycle1_af2pred (protein)
chain: EEEKKELLESESYAIQAAHAVAAKDPATAEEAKEAFEYVALVGVEKARELLEKAKTDAESLKAAVAEAKELAKEVKKKLE
B12: design_609_7ee6ce64-4629-41e8-bcb4-ba0da017284d_830_dldesign_0_cycle1_af2pred (protein)
chain: MESLKETFEKMAKLVKKFAEYLEKLDPEAGKKTLEILKKGEEAKTPSEAISLVLRAAVYGAKELGKYDKELALEKLEKVFDL
B13: design_609_7ee6ce64-4629-41e8-bcb4-ba0da017284d_519_dldesign_0_cycle1_af2pred (protein)
chain: SEEAERELTLAKGYAELAKELAEQGPKAAKSAVKDAEKEAKEAEKIDPEVGKKAKELAEEAKKYVEEKEK
B14: design_609_7ee6ce64-4629-41e8-bcb4-ba0da017284d_297_dldesign_0_cycle1_af2pred (protein)
chain: SPEEMIKKGKELVEKRLEKAKKTAEEKTPEEAKREAEAAVAFAEGVAEALAKHPEAAAAGEALLKETKEEAEKIIKKAKE
B15: design_609_7ee6ce64-4629-41e8-bcb4-ba0da017284d_478_dldesign_0_cycle1_af2pred (protein)
chain: DAVKKAAEEAAKEAAKHPKGEKIAKAIEKGAEVAIKNSDKSFSQAAGDGASTIISLLGKEAGVDAIEAQDYADYWLDLVEKNS
B16: design_609_7ee6ce64-4629-41e8-bcb4-ba0da017284d_250_dldesign_0_cycle1_af2pred (protein)
chain: MEEVKKKAEKALKEAKAALKEAKALGNEEAIKAAEQAIKFAKKALEYAEKGDLNGAEAYLEAAKHALKVAKDAIKAAKKAA
B17: design_609_7ee6ce64-4629-41e8-bcb4-ba0da017284d_738_dldesign_0_cycle1_af2pred (protein)
chain: MEEALARIDAALKRAKELAKEAEKAGDKKAAAEMESAIAFAEQQRENALKGSPEYAKKAAEAAEAYTDRKIKRAEEIRKKK
B18: design_609_7ee6ce64-4629-41e8-bcb4-ba0da017284d_654_dldesign_0_cycle1_af2pred (protein)
chain: AAAEQAKLKAEAKALMAAMKAAGKAGDVAAVEAAAKAALAKAKELAKIDPALGSKLAAEIHETRAEALSTARKTREEKKKEEELKK
B19: design_609_7ee6ce64-4629-41e8-bcb4-ba0da017284d_842_dldesign_0_cycle1_af2pred (protein)
chain: SMREEELEADRKKVDEGAKELKKLGEEAAKKAKTWEEFVKGHKELREKAKEVVDAALPEVKPYAEKAASKVVHDARQKGAENVQKQK

Each binder was assayed against VTCN1, Q7Z7D3.
VTCN1, Q7Z7D3, sequence (Q7Z7D3 whole entry): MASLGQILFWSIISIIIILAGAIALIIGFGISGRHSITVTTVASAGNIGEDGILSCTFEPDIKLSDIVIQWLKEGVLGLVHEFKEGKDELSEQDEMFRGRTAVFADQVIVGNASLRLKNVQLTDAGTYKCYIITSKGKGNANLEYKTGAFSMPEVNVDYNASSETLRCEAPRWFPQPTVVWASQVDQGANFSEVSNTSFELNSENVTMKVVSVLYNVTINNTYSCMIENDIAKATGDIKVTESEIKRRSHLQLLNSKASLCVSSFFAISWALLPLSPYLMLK

Binding in a display sort, inactive:
B1 not found
B2 not found
B3 not found
B4 not found
B5 not found
B6 not found
B7 not found
B8 not found
B9 not found
B10 not found
B11 not found
B12 not found
B13 not found
B14 not found
B15 not found
B16 not found
B17 not found
B18 not found
B19 not found
